# Compound activity (PubChem)
# Hits are enriched below; roughly 3.2% of the tested compounds scored in any of these assays.
# AMA1 RON2 block = disrupts binding of P. falciparum AMA1 to RON2; hit rate 0.2% among 360,000; AlphaScreen AMA1-biotinylated RON2 peptide binding; AID 720542; Potency, µM (series often up to 58.2 µM), most hits filed as inhibitors; note: nearly all actives have a fitted effect of over 45% in size
#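 AMA1 (3D7) with his tag at 25 nM final met compounds first, then biotinylated RON2 peptide at 25 nM; detection used donor plus acceptor beads, 10 µg/mL apiece, read by AlphaScreen after 30 min at room temperature.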
# AmpC inh detg = blocks E. coli AmpC beta-lactamase in detergent assay; P00811; AmpC hydrolysis of nitrocefin, absorbance 480 nm, 0.01% Triton; Potency, µM (series often up to 114 µM), usual class: inhibitors; hit rate 0.041% among 370,000; AID 485294; note: nearly all actives have a fitted effect of over 25% in size
# Target sequence (P00811 whole entry, looked up): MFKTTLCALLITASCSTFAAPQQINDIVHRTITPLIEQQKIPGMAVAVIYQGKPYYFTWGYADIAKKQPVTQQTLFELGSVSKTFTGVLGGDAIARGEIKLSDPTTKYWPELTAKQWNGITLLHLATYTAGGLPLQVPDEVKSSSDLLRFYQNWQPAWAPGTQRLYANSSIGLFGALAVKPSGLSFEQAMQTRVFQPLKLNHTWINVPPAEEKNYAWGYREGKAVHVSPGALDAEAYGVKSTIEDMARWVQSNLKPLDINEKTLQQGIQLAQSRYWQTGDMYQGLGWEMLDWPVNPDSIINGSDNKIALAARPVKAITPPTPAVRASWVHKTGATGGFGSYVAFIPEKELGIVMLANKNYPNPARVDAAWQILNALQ
#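 20 mM phosphate pH 7.0 + 0.01% (detergent screen) or 0.0001% Triton X-100; 5.3 nM AmpC reagent; cpd preinc 15 min RT; nitrocefin (800 uM stock) to start; A480 q20 s × 4 min; Activity was normalised to no-enzyme and no-compound control wells.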
# RE007 growth inh = less growth of the S. pombe RE007 Vpr strain. S. pombe RE007 Vpr strain, BacTiter-Glo ATP luminescence, 24 h. Potency, µM (titrated, usually from 92.2 µM), hits mostly inhibitors. hit rate 0.21% among 360,000. AID 651644; active = well fitted falling curve with a large enough effect; inconclusive = small, poorly fitted or top-dose-only effect; inactive = no such curve, though single readings can be large or run the other way; note: nearly all actives have a fitted effect of over 50% in size
#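 Fission yeast strain RE007, carrying one chromosomally integrated HIV-1 vpr copy, was seeded at OD 0.01 in PMG+AL medium with 23 nL pinned compound. After 24 h at 30 °C and 99% humidity, viability was read by BacTiter-Glo luminescence.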
# AmpC no deterg = AmpC beta-lactamase inhibition without detergent. P00811. hit rate 0.52% among 330,000. AmpC nitrocefin hydrolysis, absorbance 480 nm, 0.0001% Triton. Potency, µM (doses to about 57.1 µM), most hits filed as inhibitors; note: nearly all actives have a fitted effect of over 20% in size
#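 AmpC (5.3 nM in the dispensed reagent) in 20 mM phosphate pH 7.0 with 0.01% (detergent screen) or 0.0001% Triton X-100 was preincubated with compounds for 15 min at room temperature. Nitrocefin was then added from an 800 uM solution, and hydrolysis was followed at 480 nm.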
# Sm TGR block = blocks Schistosoma mansoni thioredoxin glutathione reductase. Potency, µM (series often up to 114 µM), usual class: inhibitors. Q962Y6. AID 485364. hit rate 3% among 360,000. purified TGR, DTNB reduction, TNB absorbance 405 nm; note: nearly all actives have a fitted effect of over 60% in size
#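 TGR 20 nM + NADPH 100 uM (dispensed conc.), cpd preinc 15 min RT; start with NADPH (500 uM addition) then DTNB (15 mM addition). Kinetic TNB absorbance, 405 nm filter. Four-parameter Hill fit across titration.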
# A number is an active result; n = inactive; u = inconclusive; x = no result shown; [ ] = dose if it differs, or a comment. Unless noted, calls come from the whole dose curve; as a rule, active = well fitted curve in the direction sought with a large enough effect; inconclusive = small, poorly fitted or top-dose-only effect, or another doubt; inactive = no such curve, though single readings can be large; an effect the other way counts as inactive or inconclusive.
SMILES,AMA1 RON2 block,AmpC inh detg,RE007 growth inh,AmpC no deterg,Sm TGR block
CCN(CC)CCN(C(=O)c1ccco1)c1nc2cc(C)cc(C)c2s1,x,n,x,x,n
CCc1nnc(NC(=O)C(CC)c2ccccc2)s1 (stereo unspecified),n,u,n,n,n
COc1ccc(C(=O)NCC(c2ccco2)S(=O)(=O)c2ccc(F)cc2)cc1 (stereo unspecified),x,n,x,x,n
N=C1CCC(=N)c2c1c(O)c1ccccc1c2O,20µM,n,u,n,4.5µM
O=C1C2ON(c3ccccc3)C(c3cccnc3)C2C(=O)N1Cc1ccccc1 (stereo unspecified),n,u,n,n,40µM
Cc1ccc(Cl)cc1NC(=O)CSC1=Nc2ccccc2C2=NC(Cc3ccccc3)C(=O)N12 (stereo unspecified),x,n,x,x,n
Cc1cc2oc(C(=O)Nc3nc(-c4ccccc4)ns3)c(C)c2cc1Cl,x,n,x,x,n
CCOC(=O)CSc1nnc(NCC(=O)OC)c(=O)[nH]1,n,n,n,n,16µM
O=S(=O)(c1ccc(F)cc1)c1nc(-c2ccco2)oc1Nc1ccccc1,n,n,n,n,n
Cc1cc(C)nc(Nc2ncc(O)n2-c2ccc(C)c(C)c2)n1,n,n,n,n,n
O=C1CCCc2c1cc(C(=O)Nc1ccc(Br)cn1)c(=O)n2-c1ccccc1,n,n,n,n,18µM
O=C(CSCc1ccccc1Cl)N1CCN(c2ccc(Cl)cc2)CC1,x,n,x,x,n
O=C(CNC(=O)c1ccc(Cl)cc1)OCc1cc(=O)n2nc(C3CC3)sc2n1,x,n,x,x,n
CCOCCCNC(=O)C(c1ccc(C)cc1)N(Cc1ccc2c(c1)OCO2)C(=O)c1ccccc1O (stereo unspecified),x,u,x,x,n
CN(C)C(=O)c1ccc(NC(=O)c2ccc(-c3ccc(Cl)cc3)o2)cc1,n,n,n,n,32µM
Cc1ccc(CNC(=O)c2cc3c(=O)n(Cc4ccco4)ccc3nc2C)cc1,x,n,x,x,25µM
CCOC(=O)C1CCN(C(=O)c2cnn(-c3ccc(F)cc3)c2-n2cccc2)CC1,x,n,x,x,n
Cc1cc2cc(CCNC(=O)c3ccc(Br)o3)c(=O)[nH]c2cc1C,n,n,n,n,35µM
Nc1nc(CN2CCN(Cc3ccccc3)CC2)nc(Nc2ccccc2)n1,u,u,n,n,u
Cc1cccc(OCC(=O)Nc2nnc(-c3ccco3)s2)c1,n,u,n,n,14.1µM
Cn1cc(NC(=O)c2cc(NC(=O)c3cc(NC=O)cn3C)cn2C)cc1C(=O)NCCC(=N)N,x,n,x,n,14.1µM
COc1ccccc1Nc1nc(N)nc(CCl)n1,n,n,n,n,28µM
COc1ccccc1C(CC(N)=O)c1ccco1 (stereo unspecified),n,n,n,n,n
CCn1c2ccccc2c2cc(NC(=O)COc3ccccc3)ccc21,n,n,n,25µM,n
Cc1c(C(=O)Nc2c(F)cccc2F)sc2ncn(Cc3ccccc3F)c(=O)c12,x,n,x,x,n
SMILES,AMA1 RON2 block,AmpC inh detg,RE007 growth inh,AmpC no deterg,Sm TGR block
N#Cc1c(NC(=O)c2ccccc2)sc2c1CCCCC2,n,u,n,n,n
COc1cc2c(cc1OC)C1OC(c3ccsc3)(C2)Oc2cc(C)oc(=O)c21 (stereo unspecified),x,u,x,n[11.4 µM],u
CC1(C)Cc2c(C#N)c(N3CCCC3)nc(-c3ccco3)c2CO1,x,n,x,n,3.5µM
Cc1[nH]c(=O)[nH]c(=O)c1/C=N/NC(=O)[C@@H](NC(=O)OC(C)(C)C)C(C)C,n,u,n,n,35µM
COc1cc(OC)cc(C(=O)Nc2cccc(-c3cn4ccsc4n3)c2)c1,x,n,x,x,n
Cc1ccc(-n2nc3c(=O)n(CCCC(=O)NCCc4ccccc4Cl)nc(C)c3c2C)cc1,x,n,x,x,n
COc1ccc(NS(=O)(=O)c2cccc(-c3n[nH]c(=S)n3Cc3ccccc3)c2)cc1,n,u,n,12.6µM,n
Cc1cc(C)cc(OCC(=O)Nc2ccc3c(c2)OCO3)c1,10µM,n,n,n,n
C/C(=N/NS(=O)(=O)c1cccc([N+](=O)[O-])c1)c1c[nH]c2ccccc12,n,n,n,n,45µM
Cc1cc(N2CCCC2)nc2ccc(NC(=S)NC(C)C)cc12,n,n,n,n,13µM
CCOC(=O)c1ccc(NC(=O)c2ccc3c(c2)c(C)c(C)n3Cc2ccc(F)cc2)cc1,x,n,x,x,n
CC(C)(C)CC(C)(C)c1ccc(OCC(=O)Nc2ccc(S(=O)(=O)Nc3ncccn3)cc2)cc1,x,n,x,x,n
Cc1noc(C)c1C(=O)Nc1c(F)cc(F)cc1Br,n,n,n,n,n
Cc1cc2[nH]c(=O)c(=O)[nH]c2cc1S(=O)(=O)N1CCN(c2cccc(Cl)c2)CC1,n,n,n,n,n
Cc1ccsc1C(=O)N1CCC(N2CCC(C(=O)NCC3CCCO3)CC2)CC1 (stereo unspecified),n,n,n,n,n
COc1ccc(Nc2nc(CC(C)=O)ns2)cc1OC,n,u,n,n,13µM
CCSc1nc(O)c(C2OC(=O)c3c2ccc(OC)c3OC)c(=O)n1-c1ccccc1 (stereo unspecified),n,u,n,n,7.1µM
C/C(=N\Nc1ccc(C)c(Cl)c1)c1cccnc1,n,n,n,n,14µM
O=C1NCCCC2c3c(cc(Br)c(O)c3Br)OC12N1CCCCC1 (stereo unspecified),n,n,n,n,22µM
COc1ccc(-c2nc(CSCC(=O)N3CCN(c4cccc(C)c4)C(C)C3)c(C)o2)cc1OC (stereo unspecified),u,n,n,n,45µM
COc1ccc2[nH]c(C)c(C(=O)CN3CCOCC3)c2c1,n,n,n,n,45µM
Cc1cc2n(n1)SC(Nc1ccc(F)c(Cl)c1)N2 (stereo unspecified),n,n,n,n,8.9µM
Cc1nc2ccn(Cc3cccs3)c(=O)c2cc1C(=O)N1CCN(c2ccccc2F)CC1,x,n,x,x,n
COc1ccc(CNC(=O)Cn2ncn3nc(-c4cccs4)cc3c2=O)cc1,x,n,x,x,n
C=C/C(C)=C/CC1C(=C)CCC2C(C)(C(=O)O)CCCC12C (stereo unspecified),n,n,n,n,32µM
SMILES,AMA1 RON2 block,AmpC inh detg,RE007 growth inh,AmpC no deterg,Sm TGR block
CC(c1ccon1)N(C)Cc1cn(C)nc1-c1cccc(Cl)c1 (stereo unspecified),u,n,n,n,28µM
Cc1cccc(NC(=O)CN2C(=O)CSc3ccc(S(=O)(=O)N4CCCC4)cc32)c1C,x,n,x,x,n
COc1ccc(NC(=O)Nc2cccs2)cn1,n,n,n,n,13µM
c1ccc(CNc2ccc3c(c2)ncn3C2CCCCC2)nc1,u,u,n,7.08µM,n
COc1cc(/C=C/C(=O)O)cc(S(=O)(=O)NCc2ccco2)c1OC,n,n,n,n,32µM
Cc1c(N=C2C=CC(=O)c3ccccc32)c(=O)n(-c2ccccc2)n1C,n,n,u,n,13µM
COc1cc(C2C(C(C)=O)=C(O)C(=O)N2CCN2CCOCC2)ccc1O (stereo unspecified),n,n,n,n,n
